PubChem BioAssay (NCATS)
“And” between values parts separate entries of the source, which are not always exact repeats. Identical values can stand only once. Results filed as inconclusive are left out. Where a structure was tested more than once in an assay, its records may differ in their call. The source made the active and inactive calls. Unless noted, calls follow the shape of the dose curve; as a rule, active = well fitted curve in the direction sought with a large enough effect; inconclusive = small, poorly fitted or top-dose-only effect, or another doubt; inactive = no such curve, though single readings can be large; an effect the other way counts as inactive or inconclusive.

Columns and labels:
[1] = qHTS for compounds that reverse cellular toxicity of Amyloid beta (A-beta) peptide in yeast: LOPAC Validation Assay (AID 720559);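 also: plate controls were DMSO for no effect and equimolar ferric chloride plus clioquinol rescue for full effect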
Procedure, shortened: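 Medium dispensed, compounds pinned, A-beta yeast suspension added; plates held at 30 C for 48 hr; absorbance measured at 600 nm to gauge growth; values scaled between DMSO and FeCl3/clioquinol (equimolar) controls.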

[2] = qHTS for Activators of Parkin Expression: LOPAC Validation Assay (NLuc Reporter) (AID 720572)
Procedure, shortened: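 Neuronal line stably carrying a FLuc/NLuc coincidence reporter under the Parkin promoter, seeded 24 h, then dosed in 7-point series for 24 h at 37 C. NLuc luminescence read after FLuc; normalized to DMSO and positive control (100%).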

[3] = qHTS for Activators of Parkin Expression: LOPAC Validation Assay (FLuc Reporter) (AID 720573)
Procedure, shortened: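 Cells seeded, 24 h; compounds pinned, 7-pt dose response; 24 h at 37 C/5% CO2; volume reduced; FLuc reagent 10 min RT; luminescence read. Normalization: DMSO = 0, positive control = 100%.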

[4] = biological target: T1, Hexokinase-4 (Homo sapiens) + Glucokinase regulatory protein (Homo sapiens) (UniProt P35557+Q14397); assay: qHTS assay for inhibitors of recombinant human GCK-GKRP interaction: Diaphorase-coupled assay (AID 743205)
T1 sequence (P35557 whole entry, looked up): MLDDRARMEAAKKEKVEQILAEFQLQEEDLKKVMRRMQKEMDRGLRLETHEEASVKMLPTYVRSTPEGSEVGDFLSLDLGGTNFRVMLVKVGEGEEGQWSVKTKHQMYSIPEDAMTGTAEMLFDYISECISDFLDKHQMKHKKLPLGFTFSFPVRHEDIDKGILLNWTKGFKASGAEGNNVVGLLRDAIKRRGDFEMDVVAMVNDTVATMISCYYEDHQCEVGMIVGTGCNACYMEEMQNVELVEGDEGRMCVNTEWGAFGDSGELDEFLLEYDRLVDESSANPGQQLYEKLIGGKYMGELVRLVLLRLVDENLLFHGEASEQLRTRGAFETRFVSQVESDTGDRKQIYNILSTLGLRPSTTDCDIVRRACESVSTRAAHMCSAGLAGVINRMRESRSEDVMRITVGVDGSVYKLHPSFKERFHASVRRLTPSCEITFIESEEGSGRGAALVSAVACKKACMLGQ
T1 sequence (Q14397 whole entry, looked up): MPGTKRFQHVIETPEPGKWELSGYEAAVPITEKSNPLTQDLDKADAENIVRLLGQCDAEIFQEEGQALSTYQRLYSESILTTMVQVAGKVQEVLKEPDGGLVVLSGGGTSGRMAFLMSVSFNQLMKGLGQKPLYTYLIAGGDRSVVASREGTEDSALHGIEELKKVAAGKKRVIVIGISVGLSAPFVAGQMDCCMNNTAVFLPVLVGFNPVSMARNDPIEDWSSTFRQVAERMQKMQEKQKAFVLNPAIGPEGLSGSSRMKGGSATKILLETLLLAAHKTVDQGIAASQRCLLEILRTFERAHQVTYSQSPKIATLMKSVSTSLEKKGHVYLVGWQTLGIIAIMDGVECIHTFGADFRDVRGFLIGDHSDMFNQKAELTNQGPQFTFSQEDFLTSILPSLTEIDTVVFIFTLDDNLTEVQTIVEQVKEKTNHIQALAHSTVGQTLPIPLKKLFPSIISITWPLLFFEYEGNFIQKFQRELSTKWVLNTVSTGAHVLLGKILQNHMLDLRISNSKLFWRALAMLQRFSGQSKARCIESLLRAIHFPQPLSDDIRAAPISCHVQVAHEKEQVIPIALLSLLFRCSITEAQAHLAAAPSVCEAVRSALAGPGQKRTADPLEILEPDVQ
Procedure, shortened: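 25 mM Hepes pH 7.6, 5 mM glucose, 0.4 mM ATP, 4 U/ml G6PDH; 10 nM each GST-GCK/FLAG-GKRP. Kinetic fluorescence read, 1/min × 30 min. Normalized: DMSO ± enzyme = max/min.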

[5] = biological target: T1, Hexokinase-4 (Homo sapiens) + Glucokinase regulatory protein (Homo sapiens); assay: qHTS assay for inhibitors of recombinant human GCK-GKRP interaction: ADP-Glo assay (AID 743206);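 also: plate controls were DMSO plus enzyme for no effect and no enzyme for full effect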
Procedure, shortened: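 GST-GCK and FLAG-GKRP (15 nM each in the dispensed mix, with 2 uM S6P) react with 0.4 mM ATP and 5 mM glucose (final) in Hepes pH 7.6 for 60 min at room temperature. ADP is measured by ADP-Glo luminescence.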

[6] = biological target: T1, Hexokinase-4 (Homo sapiens) + Glucokinase regulatory protein (Homo sapiens); assay: qHTS assay for inhibitors of recombinant human GCK-GKRP interaction: HTRF assay (AID 743207);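 also: 0% = DMSO with GCK present and -100% = DMSO wells lacking GCK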
Procedure, shortened: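 5 nM GST-GCK + 5 nM FLAG-GKRP + 2 uM S6P, pH 7.1 buffer (25 mM Hepes, 2 mM MgCl2, 25 mM KCl, 1 mM DTT, Tween/BSA); pin-transferred cpd; anti-FLAG XL665/anti-GST K; 60 min RT; HTRF.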

[7] = qHTS Assay for Identifying Gametocytocidal Compounds (AID 743244); also: potency is read from the fitted curve at half-maximal effect;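 as to max response: % is scaled to controls: 0 for no effect and ±100 for the full control effect; actives lower the fluorescent signal which means gametocytes are killed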; settings: P. falciparum 3D7 stage III-V gametocytes, alamarBlue, 72 h; max response: stronger effect = lower value
Procedure, shortened: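 Stage III-V P. falciparum 3D7 gametocytes, 20,000 per well, were exposed to compounds for 72 h at 37C, 5% CO2. AlamarBlue was then added for 24 h and viability was read as fluorescence at Ex 525/Em 598 nm.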

[8] = qHTS assay for small molecule agonists of the antioxidant response element (ARE) signaling pathway measured by Nrf2-dependant transcriptional activity (AID 720636; active = well fitted curve in the direction sought with a large enough effect in the repeat runs; an effect the other way counts as inactive or inconclusive; also: % of control where 0% means no effect)
Procedure, shortened: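 ARE-luc HepG2 cells carrying an Nrf2-responsive luciferase reporter were plated in medium with 1% dialyzed FBS, left 6 hr at 37 C to attach, then exposed to compound for 16 hr. Luciferase luminescence was read after ONE-Glo addition.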

[9] = qHTS assay for small molecule agonists of the antioxidant response element (ARE) signaling pathway measured by Nrf2-dependant transcriptional activity - cell viability counter screen (AID 720653; active = well fitted curve in the direction sought with a large enough effect in the repeat runs; an effect the other way counts as inactive or inconclusive; also: potency is read from the fitted curve at half-maximal effect; as to max response: % is scaled to controls: 0 for no effect and ±100 for the full control effect); settings: ARE-bla HepG2 viability, CellTiter-Glo ATP luminescence, 16 h; max response: stronger effect = lower value
Procedure, shortened: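 ARE-bla HepG2 cells (2,000/well) rested 5 hrs at 37C/5% CO2, then exposed to compounds in DMSO for 16 hrs. Viability was read in the same wells as intracellular ATP by luminescence, 30 min at room temperature after reagent addition.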

[10] = qHTS assay for cell viability of HEK293 cells (AID 743288); settings: ATP luminescence (CellTiter-Glo), 18 h; max response: stronger effect = lower value; also: nearly all actives have a fitted effect of over 50% in size; also: potency is read from the fitted curve at half-maximal effect; as to max response: % is scaled to controls: 0 for no effect and ±100 for the full control effect
Procedure, shortened: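 HEK293 parental, 2,000 cells/well; ≥5 h pre-incubation 37 C; pintool compound addition; 18 h, 37 C; CellTiter-Glo 30 min RT; luminescence read.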

[11] = qHTS assay for cell viability of the p53RE-bla HCT-116 cell line (AID 743292); also: % is scaled to controls: 0 for no effect and ±100 for the full control effect; nearly all actives have a fitted effect of over 55% in size
Procedure, shortened: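 CellSensor p53RE-bla HCT-116 cells, 4,000/well, preincubated 5 h at 37 C, then exposed to compounds in DMSO for 16 h at 37 C. Viability read as CellTiter-Glo luminescence (intracellular ATP) after 30 min at room temperature.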

[12] = qHTS assay for small molecule antagonists of the retinoid-related orphan receptor gamma (ROR-gamma) signaling pathway - cell viability counter screen (AID 720652; active = well fitted curve in the direction sought with a large enough effect in the repeat runs; an effect the other way counts as inactive or inconclusive;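 also: compound exposure lasted 16 hr before ATP read; % is scaled to controls: 0 for no effect and ±100 for the full control effect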)
Procedure, shortened: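 Luminescence from CellTiter-Glo after 30 min at room temperature reported cellular ATP as the cytotoxicity measure. Cells were the CHO reporter line with doxycycline-induced ROR-gamma expression, exposed to compound for 16 hr at 37 C.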

[13] = qHTS profiling of the MIPE4 collection as inhibitors of Plasmodium falciparum (3D7) proliferation (AID 743344; call rule not given here;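 also: scaled between DMSO vehicle wells and 0.29 µM artemisinin as full inhibition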); settings: P. falciparum 3D7 in erythrocytes, SYBR Green DNA fluorescence, 72 h; at 28.5 µM (top of the series)
Procedure, shortened: (§1)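 Erythrocytes infected with P. falciparum (0.3% parasitemia, 2.5% hematocrit) incubated with compounds 72 h at 37 C, 5% CO2. Lysis with saponin/Triton buffer containing SYBR Green I, overnight at room temperature in the dark; DNA fluorescence (485/535 nm) normalised to 0.29 uM artemisinin and DMSO.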

[14] = qHTS profiling of the MIPE4 collection as inhibitors of Plasmodium falciparum (DD2) proliferation (AID 743345; call rule not given here); settings: P. falciparum Dd2 in erythrocytes, SYBR Green DNA, 72 h; at 28.5 µM (top of the series)
Procedure, shortened: as §1

[15] = qHTS profiling of the MIPE4 collection as inhibitors of Plasmodium falciparum (DD2) proliferation (Rep 2) (AID 743346; call rule not given here); settings: P. falciparum Dd2 in erythrocytes, SYBR Green DNA, 72 h; at 28.5 µM (top of the series)
Procedure, shortened: as §1

[16] = qHTS profiling for inhibitors of Plasmodium falciparum (3D7) proliferation (AID 743322);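 also: infected erythrocytes exposed to compound for 72 h before lysis; 100% = DMSO vehicle wells and 0% = 0.29 µM artemisinin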; settings: P. falciparum 3D7 proliferation; at 28.7 µM (top of the series) unless noted
Procedure, shortened: as §1

[17] = qHTS profiling for inhibitors of Plasmodium falciparum (DD2) proliferation (AID 743323; call rule not given here); settings: lower = more inhibition; at 28.7 µM (top of the series) unless noted
Procedure, shortened: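 SYBR Green fluorescence (ex 485, em 535 nm) of lysed cultures gives parasite DNA content; wells normalized to artemisinin (0.29 uM) and DMSO controls. Infected red cells: 0.3% parasitemia, 2.5% hematocrit, 72 h, 37 C.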

[18] = qHTS profiling for inhibitors of Plasmodium falciparum (HB3) proliferation (AID 743324); settings: Plasmodium falciparum HB3 blood-stage proliferation; at 28.7 µM (top of the series);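 also: 100% = DMSO vehicle wells and 0% = artemisinin-treated control wells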
Procedure, shortened: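 P. falciparum HB3 grown in erythrocytes (0.3% parasitemia, 2.5% hematocrit final) with compound for 72 h at 37 C, 5% CO2. Parasite DNA detected by SYBR Green after saponin/triton lysis overnight; normalized to 0.29 uM artemisinin and DMSO.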

CCn1cc(C(=O)O)c(=O)c2cc3c(cc21)OCO3
inactive: outcome [1] | Potency [2] | outcome [3] | outcome [4] | outcome [5] | Potency [6] | max response [7] -6.25% and -3.93%

C=CCc1ccccc1OCC(O)CNC(C)C (stereo unspecified)
inactive: outcome [1] | outcome [3] | outcome [4] | outcome [5] | Potency [6] | max response [7] 17.2%

OCCN1CCN(CC/C=C2/c3ccccc3Sc3ccc(C(F)(F)F)cc32)CC1
inactive: outcome [1] | Potency [2] | outcome [3] | outcome [5] | Potency [6]

NCCCNCCSP(=O)(O)O
inactive: outcome [1] | Potency [2] | outcome [3] | outcome [4] | outcome [5] | Potency [6] | max response [7] 4.77% and 12.2%

COC(=O)[C@H]1[C@H]2C[C@@H]3c4[nH]c5cc(OC)ccc5c4CCN3C[C@H]2C[C@@H](OC(=O)c2cc(OC)c(OC)c(OC)c2)[C@@H]1OC
inactive: outcome [1] | outcome [3] | outcome [8] | max response [9] -16.7% and -9.72% | outcome [4] | outcome [5] | Potency [6] | outcome [11]
active: Potency [10] 39.8 µM

NC/C=C/C(=O)O
inactive: outcome [1] | Potency [2] | outcome [3] | outcome [5] | Potency [6] | max response [7] 18.4% and 29.6%

NC(=Nc1ccccc1)Nc1ccccc1
inactive: outcome [12] | max response [7] 5.26% and -9.95% | max response [10] -13.7% and -2.76% | outcome [11]

CCN(CC)CCNC(=O)c1ccc(NC(C)=O)cc1
inactive: outcome [1] | outcome [3] | outcome [5] | Potency [6] | max response [7] 11.5% and -3.43%

CN(C)CC[C@@H](c1ccc(Br)cc1)c1ccccn1
inactive: outcome [4] | outcome [5] | Potency [6] | max response [7] -2.43% and 14.2%

CCOC(=O)c1cnc2c(cnn2CC)c1NN=C(C)C
inactive: outcome [1] | outcome [3] | outcome [4] | outcome [5] | Potency [6] | max response [7] 1.49% and 6.62%

CN(C)CCCN1c2ccccc2Sc2ccc(C(F)(F)F)cc21
inactive: outcome [1] | outcome [3] | outcome [4] | outcome [5] | Potency [6]

CNC1(C)C2CCC(C2)C1(C)C (stereo unspecified)
inactive: outcome [1] | Potency [2] | outcome [3] | outcome [4] | outcome [5] | Potency [6] | max response [7] 12.1% and 8.7%

CCCNC(C)C(=O)Nc1ccccc1C (stereo unspecified)
inactive: outcome [1] | Potency [2] | outcome [3] | outcome [4] | outcome [5] | Potency [6] | max response [7] 7.26% and 27.6%

CC(=O)OCC1=C(C(=O)O)N2C(=O)[C@@H](NC(=O)Cc3cccs3)[C@H]2SC1
inactive: outcome [1] | outcome [3] | outcome [4] | outcome [5] | Potency [6] | max response [7] 2.41% and 26.5%

CCCCNc1c(C(=O)OCC)c(C)nc2c1cnn2CC
inactive: outcome [1] | Potency [2] | outcome [3] | outcome [5] | Potency [6] | max response [7] -2.63% and 24%

CC(C)COCC(CN(Cc1ccccc1)c1ccccc1)N1CCCC1 (stereo unspecified)
active: Potency [7] 22.4 µM
5.43%: parasite growth, % of DMSO control [13]
16%: parasite growth, % of control (lower = inhibition) [15]
7.8%: parasite growth remaining, % of DMSO control (lower = more inhibition) [14]
inactive: outcome [1] | outcome [3] | outcome [4] | outcome [5] | Potency [6] | max response [7] 9.9%

O=C(O)CN(CCN(CC(=O)O)CC(=O)O)CCN(CC(=O)O)CC(=O)O
inactive: outcome [1] | Potency [2] | outcome [3] | outcome [4] | outcome [5] | Potency [6] | max response [7] 13% and 27.1%

C[N+](C)(C)CCCCCCCCCC[N+](C)(C)C
inactive: outcome [4] | outcome [5] | Potency [6]

CC(=O)Nc1nnc(S(N)(=O)=O)s1
inactive: outcome [1] | outcome [3] | outcome [8] | max response [9] 1.81% | outcome [4] | outcome [5] | Potency [6] | max response [7] 9.9% and 9.69% | max response [10] -6.47% | outcome [11]

Nc1nc(N)c2nc(-c3ccccc3)c(N)nc2n1
active: Potency [9] 25.1 µM | Potency [10] 31.6 µM
inactive: outcome [1] | outcome [3] | outcome [8] | outcome [12] | outcome [4] | outcome [5] | Potency [6] | max response [7] -2.09% and -8.78% | outcome [11]

C[C@@H](O)[C@H]1C(=O)N2C(C(=O)O)=C(SCCN=CN)C[C@H]12
inactive: outcome [1] | Potency [2] | outcome [3] | outcome [4] | outcome [5] | Potency [6] | max response [7] 3.85% and 8.18%

COCC(=O)O[C@]1(CCN(C)CCCc2nc3ccccc3[nH]2)CCc2cc(F)ccc2[C@@H]1C(C)C
active: Potency [7] 2.64 µM and 1.41 µM
inactive: outcome [1] | outcome [3] | outcome [5] | Potency [6]
-1.39%: remaining proliferation (% of control), lower = more inhibition [18]
-2.7%: remaining parasite growth % (stronger effect = lower value) [16]
-0.639%: activity, percent of control [17]
